Experimental data published in PubChem BioAssay (NCI).
Compounds without any hit were thinned out: in the full panel of roughly 83,000, 20% have a hit.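 Step 1: grow cells in 96-well plates. Step 2: add test compound at a single concentration. Step 3: incubate 48 h. Step 4: record percent growth.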 Calls of active or inactive are those of the source. The calls were made as follows: active = growth percent below 10; inactive = the rest.

Key:
Experiment in all cases: NCI-60 one-dose screen, 48 h (100 = growth as untreated, 0 = no growth, -100 = all killed)
Conditions in all cases: 10 µM unless noted
HCT-15 colon = test system: HCT-15 colon
HT29 colon = test system: HT29 colon
SNB-75 CNS = test system: SNB-75 CNS
SNB-19 CNS = test system: SNB-19 CNS
U251 CNS = test system: U251 CNS
PC-3 prostate = test system: PC-3 prostate
SK-MEL-5 melanoma = test system: SK-MEL-5 melanoma
UACC-62 melanoma = test system: UACC-62 melanoma
LOX IMVI melanoma = test system: LOX IMVI melanoma
SK-MEL-28 melanoma = test system: SK-MEL-28 melanoma
SK-MEL-2 melanoma = test system: SK-MEL-2 melanoma
EKVX NSCLC = test system: EKVX NSCLC
SN12C renal = test system: SN12C renal
UO-31 renal = test system: UO-31 renal
TK-10 renal = test system: TK-10 renal
CAKI-1 renal = test system: CAKI-1 renal
A498 renal = test system: A498 renal
CCRF-CEM leukemia = test system: CCRF-CEM leukemia
MOLT-4 leukemia = test system: MOLT-4 leukemia
ACHN renal = test system: ACHN renal

Measured: growth

CC12CCC(/C(=C/NNc3ccc([N+](=O)[O-])cc3[N+](=O)[O-])C1=O)C2(C)C (stereo not given)
inactive: HCT-15 colon 23% | HT29 colon 52.6% | SNB-75 CNS 136% | SNB-19 CNS 94.1% | U251 CNS 58.4% | PC-3 prostate 59.5% | SK-MEL-5 melanoma 65.5% | UACC-62 melanoma 64.5% | LOX IMVI melanoma 56.5% | SK-MEL-28 melanoma 83.5% | SK-MEL-2 melanoma 38.4% | EKVX NSCLC 90.8% | SN12C renal 73.1% | UO-31 renal 55.2% | TK-10 renal 96.8% | CAKI-1 renal 46.8% | A498 renal 88.5% | CCRF-CEM leukemia 47.4% | MOLT-4 leukemia 41.3%

CCCCCSB(SCCCCC)c1ccccc1
inactive: HCT-15 colon 96.8% | HT29 colon 96.4% | SNB-75 CNS 78.7% | SNB-19 CNS 96.6% | U251 CNS 99.7% | PC-3 prostate 97.2% | SK-MEL-5 melanoma 105% | UACC-62 melanoma 105% | LOX IMVI melanoma 96.8% | SK-MEL-28 melanoma 110% | SK-MEL-2 melanoma 102% | EKVX NSCLC 106% | SN12C renal 106% | UO-31 renal 81.3% | TK-10 renal 101% | CAKI-1 renal 96% | A498 renal 95.4% | CCRF-CEM leukemia 97.4% | MOLT-4 leukemia 96.4%

NC(=O)c1c(NC(=O)c2ccc(Cl)cc2)sc2c1CCC(=O)C2
active: CCRF-CEM leukemia 7.15%
inactive: HCT-15 colon 63.5% | HT29 colon 62.5% | SNB-75 CNS 45.4% | SNB-19 CNS 71.1% | U251 CNS 24% | PC-3 prostate 15.5% | SK-MEL-5 melanoma 99.1% | UACC-62 melanoma 61.9% | LOX IMVI melanoma 56.5% | SK-MEL-28 melanoma 99.2% | SK-MEL-2 melanoma 99.6% | EKVX NSCLC 92.7% | SN12C renal 71.8% | UO-31 renal 40.7% | TK-10 renal 85.2% | CAKI-1 renal 18.6% | A498 renal 77% | MOLT-4 leukemia 46.3%

COc1cc2c(/C=C3\C(=O)Nc4ccccc43)c(C(=O)O)[nH]c2cc1C
inactive: HCT-15 colon 105% | HT29 colon 89.8% | SNB-75 CNS 66.3% | SNB-19 CNS 113% | U251 CNS 96.4% | PC-3 prostate 79.8% | SK-MEL-5 melanoma 109% | UACC-62 melanoma 84.3% | LOX IMVI melanoma 92.7% | SK-MEL-28 melanoma 81.6% | SK-MEL-2 melanoma 101% | EKVX NSCLC 89.2% | SN12C renal 99.7% | UO-31 renal 55% | TK-10 renal 134% | CAKI-1 renal 94.8% | A498 renal 136% | CCRF-CEM leukemia 88.7% | MOLT-4 leukemia 84%

COc1ccc(C2=Nc3c(N)ncnc3NC(c3cccc(Nc4ccnc5cc(C(F)(F)F)ccc45)c3)C2)cc1 (stereo not given)
inactive: HCT-15 colon 32.4% | HT29 colon 42.6% | SNB-75 CNS 56.7% | SNB-19 CNS 68.2% | U251 CNS 54.5% | PC-3 prostate 42.2% | SK-MEL-5 melanoma 51.8% | UACC-62 melanoma 76.1% | LOX IMVI melanoma 61.8% | SK-MEL-28 melanoma 84% | SK-MEL-2 melanoma 73.7% | EKVX NSCLC 54% | SN12C renal 63.9% | UO-31 renal 45.2% | TK-10 renal 95.6% | ACHN renal 78.8% | CAKI-1 renal 61.5% | CCRF-CEM leukemia 42.4% | MOLT-4 leukemia 19.7%

COc1ccc(C/C(C)=C(/c2ccc(OCCN3CCCCCC3)cc2)c2ccc(OC(=O)NCc3ccccc3)cc2)cc1
inactive: HCT-15 colon 60.6% | HT29 colon 13.4% | SNB-75 CNS 90.7% | SNB-19 CNS 87.4% | U251 CNS 71.8% | PC-3 prostate 71.8% | SK-MEL-5 melanoma 91.2% | UACC-62 melanoma 88.8% | LOX IMVI melanoma 52.3% | SK-MEL-28 melanoma 98.3% | SK-MEL-2 melanoma 94.9% | EKVX NSCLC 87.6% | SN12C renal 71.3% | UO-31 renal 62.7% | TK-10 renal 87.8% | ACHN renal 101% | CAKI-1 renal 92.8% | CCRF-CEM leukemia 58% | MOLT-4 leukemia 41.2%

C[C@@H]1CC[C@@]2(OC1)O[C@H]1C[C@H]3[C@@H]4CC=C5C[C@@H](O[C@@H]6O[C@H](CO)[C@@H](O[C@@H]7O[C@@H](CO)[C@H](O)[C@H]7O)[C@H](O)[C@H]6O[C@@H]6O[C@@H](C)[C@H](O)[C@@H](O)[C@H]6O)CC[C@]5(C)[C@H]4CC[C@]3(C)[C@H]1[C@@H]2C
active: HCT-15 colon -84.8% | HT29 colon -61.2% | SNB-75 CNS -94.3% | SNB-19 CNS -81.7% | U251 CNS -97.7% | PC-3 prostate -90.2% | SK-MEL-5 melanoma -89.7% | UACC-62 melanoma -98% | LOX IMVI melanoma -96.7% | SK-MEL-28 melanoma -96.9% | SK-MEL-2 melanoma -87% | EKVX NSCLC -66.6% | SN12C renal -97.4% | UO-31 renal -99.5% | TK-10 renal -81.2% | ACHN renal -98.3% | CAKI-1 renal -93.4% | CCRF-CEM leukemia -74.2% | MOLT-4 leukemia -60%

CCn1cc(CNc2ccc(C(=O)Nc3cc4cc(OC)c(OC)cc4c(C)n3)cc2)c(C)n1
active: SK-MEL-5 melanoma 1.46% | UACC-62 melanoma 6.57% | MOLT-4 leukemia 9.9%
inactive: HCT-15 colon 23.1% | HT29 colon 54.1% | SNB-75 CNS 77.1% | SNB-19 CNS 90% | U251 CNS 71% | PC-3 prostate 18.6% | LOX IMVI melanoma 23.9% | SK-MEL-28 melanoma 50.4% | SK-MEL-2 melanoma 11.5% | EKVX NSCLC 59.7% | SN12C renal 67% | UO-31 renal 22.4% | TK-10 renal 49% | ACHN renal 36.1% | CAKI-1 renal 30.1% | CCRF-CEM leukemia 11.8%

Cn1c(/C=C/[N+](=O)[O-])cc2ccccc21
active: HCT-15 colon -56.7% | HT29 colon -53.2% | U251 CNS -72.1% | PC-3 prostate 7.59% | LOX IMVI melanoma -79.7% | UO-31 renal -56.9% | A498 renal -20%
inactive: SNB-75 CNS 44.3% | SNB-19 CNS 57.7% | SK-MEL-5 melanoma 47.2% | UACC-62 melanoma 42.2% | SK-MEL-28 melanoma 73.3% | SK-MEL-2 melanoma 11.2% | EKVX NSCLC 46.1% | SN12C renal 43.7% | TK-10 renal 57.7% | CAKI-1 renal 82.8% | CCRF-CEM leukemia 30.1% | MOLT-4 leukemia 26.7%

CCCCCCCCNc1cc2c3c(c1)CCCN3CCC2
active: HT29 colon -9.19% | PC-3 prostate -0.993% | SK-MEL-5 melanoma -71.8% | LOX IMVI melanoma 2.21% | SK-MEL-2 melanoma -46.6% | SN12C renal 9.8%
inactive: HCT-15 colon 17.9% | SNB-75 CNS 35.9% | SNB-19 CNS 17.5% | U251 CNS 15.5% | UACC-62 melanoma 27.8% | SK-MEL-28 melanoma 48.9% | EKVX NSCLC 10% | UO-31 renal 61% | TK-10 renal 41.7% | CAKI-1 renal 38.6% | A498 renal 80.2% | CCRF-CEM leukemia 42.8% | MOLT-4 leukemia 27.5%

CSCCC(NC(=O)c1ccccc1)C(=O)N/N=C1\S/C(=C/c2ccc(Cl)cc2)C(=O)N1C (stereo not given)
inactive: HCT-15 colon 96.4% | HT29 colon 91.4% | SNB-75 CNS 57.8% | SNB-19 CNS 68.1% | U251 CNS 64.2% | PC-3 prostate 84.9% | SK-MEL-5 melanoma 82.9% | UACC-62 melanoma 91.1% | LOX IMVI melanoma 89.3% | SK-MEL-28 melanoma 85.9% | SK-MEL-2 melanoma 97.4% | EKVX NSCLC 92.7% | SN12C renal 97.3% | UO-31 renal 90.6% | TK-10 renal 105% | ACHN renal 76.5% | CAKI-1 renal 117% | MOLT-4 leukemia 66.8%
active: CCRF-CEM leukemia 4.24%

COc1cc(/C=N/Nc2ccccc2F)cc(OC)c1OC
inactive: HCT-15 colon 89.2% | HT29 colon 93.6% | SNB-75 CNS 103% | SNB-19 CNS 98.3% | U251 CNS 93.3% | PC-3 prostate 88.7% | SK-MEL-5 melanoma 102% | UACC-62 melanoma 65.7% | LOX IMVI melanoma 65.7% | SK-MEL-28 melanoma 110% | SK-MEL-2 melanoma 90.2% | EKVX NSCLC 87.4% | SN12C renal 97.1% | UO-31 renal 68.8% | TK-10 renal 157% | ACHN renal 81.3% | CAKI-1 renal 50.8% | CCRF-CEM leukemia 75.2% | MOLT-4 leukemia 83.9%

C=CC1(C)C(O[Si](C)(C)C(C)(C)C)CC2C3OC(=O)NC31c1cccc3c1[C@H](C(=O)N3C)C2(C)C (stereo not given in full)
inactive: HCT-15 colon 32.2% | HT29 colon 57.2% | SNB-75 CNS 74.4% | SNB-19 CNS 78.7% | U251 CNS 67% | PC-3 prostate 10.6% | SK-MEL-5 melanoma 25.9% | UACC-62 melanoma 29.4% | LOX IMVI melanoma 63% | SK-MEL-28 melanoma 63.7% | SK-MEL-2 melanoma 66.9% | EKVX NSCLC 44.2% | SN12C renal 50.2% | UO-31 renal 49.5% | TK-10 renal 71.3% | CAKI-1 renal 53.3% | A498 renal 62.6% | CCRF-CEM leukemia 47.1% | MOLT-4 leukemia 26%

O=C1OCC2=C1C(c1cccc(F)c1)c1cc3c(cc1N2CCO)OCO3 (stereo not given)
inactive: HCT-15 colon 22.1% | SNB-75 CNS 16.9% | SNB-19 CNS 32.9% | U251 CNS 21.7% | PC-3 prostate 25.1% | SK-MEL-5 melanoma 22.8% | UACC-62 melanoma 47.2% | LOX IMVI melanoma 34.9% | SK-MEL-28 melanoma 59.5% | SK-MEL-2 melanoma 26% | EKVX NSCLC 46.1% | SN12C renal 48.3% | UO-31 renal 36.9% | TK-10 renal 52.3% | CAKI-1 renal 23.8% | MOLT-4 leukemia 25.6%
active: HT29 colon 5.77% | A498 renal 3.08% | CCRF-CEM leukemia 7.3%

N#Cc1nc2c(S(=O)(=O)c3ccccc3)c(N)n(Cc3cccnc3)c2nc1C#N
inactive: HCT-15 colon 101% | HT29 colon 104% | SNB-75 CNS 57.4% | SNB-19 CNS 75.9% | U251 CNS 75.5% | PC-3 prostate 67% | SK-MEL-5 melanoma 93.6% | UACC-62 melanoma 85.6% | LOX IMVI melanoma 88.3% | SK-MEL-28 melanoma 89.3% | SK-MEL-2 melanoma 111% | EKVX NSCLC 76.7% | SN12C renal 138% | UO-31 renal 58.4% | TK-10 renal 99.2% | CAKI-1 renal 96.3% | A498 renal 104% | CCRF-CEM leukemia 35.3% | MOLT-4 leukemia 50%
